Compound activity as filed in PubChem.
The list is not random: actives were taken first. Their share in the collection is about 7.4%.
FLuc modulator: qHTS profiling assay for firefly luciferase inhibitor/activator using purifed enzyme and Km concentrations of substrates (counterscreen for miR-21 project). purified FLuc, Km substrates, luminescence inhibition. Potency, µM (doses to about 57.5 µM), most hits filed as inhibitors. actives 6.9% (n = 360,000). AID 588342, 2011; note: nearly all actives have a fitted effect of over 55% in size
Target sequence (P08659 whole entry, looked up): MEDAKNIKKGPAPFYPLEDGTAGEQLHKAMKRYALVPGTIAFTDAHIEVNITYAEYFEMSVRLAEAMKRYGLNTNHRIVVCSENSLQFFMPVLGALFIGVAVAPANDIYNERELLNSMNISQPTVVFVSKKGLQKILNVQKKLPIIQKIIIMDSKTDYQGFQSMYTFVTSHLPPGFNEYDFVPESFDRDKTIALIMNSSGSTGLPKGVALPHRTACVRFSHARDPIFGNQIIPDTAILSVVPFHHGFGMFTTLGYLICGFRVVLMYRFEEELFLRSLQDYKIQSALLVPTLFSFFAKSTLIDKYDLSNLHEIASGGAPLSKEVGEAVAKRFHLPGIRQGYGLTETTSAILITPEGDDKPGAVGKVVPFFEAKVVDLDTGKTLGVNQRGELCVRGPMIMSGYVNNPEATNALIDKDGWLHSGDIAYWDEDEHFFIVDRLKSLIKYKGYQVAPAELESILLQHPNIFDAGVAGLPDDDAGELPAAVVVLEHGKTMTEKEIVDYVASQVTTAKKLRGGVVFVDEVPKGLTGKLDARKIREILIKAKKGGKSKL
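Purified P. pyralis luciferase (10nM final) with 10uM D-luciferin and 10uM ATP (Km levels) in 50mM Tris acetate pH 7.5, 10mM Mg acetate, 0.01% Tween-20, 0.05% BSA; qHTS 6-point titration, ~60 µM downward; luminescence read.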
NPC1 promoter act: qHTS Assay for NPC1 Promoter Activators; Huh7 NPC1 promoter luciferase reporter, 24 h; actives 2.4% (n = 320,000); AID 485313, 2010; Potency, µM (titrated, usually from 9.22 µM), usual class: activators; note: nearly all actives have a fitted effect of over 60% in size
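NPC1 promoter–luciferase Huh7 cells; 24 h compound; luminescence.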
SMN2 splice up: qHTS Assay for Enhancers of SMN2 Splice Variant Expression; HEK293 SMN2-luciferase splicing reporter, luminescence, 30-36 h; Potency, µM (top dose mostly 46.1 µM), most hits filed as activators; actives 2.8% (n = 210,000); note: nearly all actives have a fitted effect of over 55% in size
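HEK293 cells carry an SMN2 minigene-luciferase reporter in which exon 7 inclusion puts luciferase in frame. Cells were seeded at 2000 cells/well, attached for 10-12 hours, then exposed to compounds for 30-36 hours at 37C before ONE-Glo luminescence.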
ELG1 genotox: qHTS screen for small molecules that induce genotoxicity in human embryonic kidney (HEK293T) cells expressing luciferase-tagged ELG1; HEK293T ELG1-luciferase reporter, luminescence, 16 h; Potency, µM (top dose mostly 46 µM), most hits filed as activators; actives 1.3% (n = 330,000); AID 504466, 2011; note: nearly all actives have a fitted effect of over 60% in size
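Screening used a luciferase reporter fused to human ELG1 in HEK293T cells. Luminescence was read on a CCD plate imager after 16 hr exposure and 30 min ONE-Glo incubation.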
Rab9 prom act: qHTS Assay for Rab9 Promoter Activators; Huh7 Rab9 promoter-luciferase reporter, luminescence, 24 h; Potency, µM (highest dose often 9.22 µM), hits mostly activators; actives 2.8% (n = 320,000); note: nearly all actives have a fitted effect of over 60% in size
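Cell-based reporter: Huh7 stable for Rab9 promoter-driven luciferase, plated in reduced-serum medium with 10% FBS at 1500 cells/well, compound-treated 24 h at 37 °C, luminescence read after 10 min reagent.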
Numbers stand for hits; [ ] = remark or other dose. Calls come from the whole dose curve; as a rule, active = well fitted curve in the direction sought with a large enough effect; inconclusive = small, poorly fitted or top-dose-only effect, or another doubt; inactive = no such curve, though single readings can be large; an effect the other way counts as inactive or inconclusive.

`Cc1oc(-c2cccs2)nc1CNC[C@H]1O[C@@H](n2cnc3c(N)ncnc32)[C@H](O)[C@@H]1O` gave ELG1 genotox inactive.
`CCC(=O)N(CCC1(c2ccccc2OC)CCOC(C(C)C)C1)Cc1ccco1` (centres undefined) gave FLuc modulator inactive, NPC1 promoter act inactive, ELG1 genotox inactive and Rab9 prom act inactive.
`Oc1cc(O)cc(/C=C/c2ccc(O)c(O)c2)c1` gave FLuc modulator 9.5µM, NPC1 promoter act inconclusive, SMN2 splice up 32µM, ELG1 genotox 5.2µM and Rab9 prom act inactive.
Screening Cc1nc(C)c(C(=O)Nc2ccc(Oc3ccccc3)cc2)o1 returned FLuc modulator 24µM, NPC1 promoter act inactive, SMN2 splice up inactive, ELG1 genotox inactive and Rab9 prom act inactive.
For Cc1cc(C)cc(C(=O)Nc2cc3c4c(c2)CC(=O)N4CCC3)c1 the results were FLuc modulator inactive, NPC1 promoter act inactive, ELG1 genotox inactive and Rab9 prom act inactive.
Screening CC1=C(c2ccc(C)c(C)c2)S(=O)(=O)N=C1N1CCC(C(=O)Nc2cccc(F)c2)CC1 returned FLuc modulator inactive.
Screening Cc1cccc(OCc2nc(-c3cccnc3)no2)c1 returned FLuc modulator inconclusive, NPC1 promoter act inactive, SMN2 splice up inactive, ELG1 genotox inactive and Rab9 prom act inactive.
For CCOc1ccc(C(=O)Nc2ccc(NC(=O)c3ccccc3)cc2)cc1Br the results were FLuc modulator inactive, NPC1 promoter act inactive, SMN2 splice up inactive, ELG1 genotox inactive and Rab9 prom act inactive.
Screening CCCC(C(=O)NC1CCCC1)N(Cc1ccccc1Cl)C(=O)c1snc(C(N)=O)c1N (centres undefined) returned FLuc modulator inactive, NPC1 promoter act inactive, ELG1 genotox inactive and Rab9 prom act inactive.
`Cn1c(SCc2ccccc2F)nnc1-c1ccccn1` gave FLuc modulator inconclusive, NPC1 promoter act 3.98µM, SMN2 splice up 11.2µM, ELG1 genotox inconclusive and Rab9 prom act 2.24µM.
Screening CC1(C)O[C@H]2[C@@H](O1)[C@@H](C(=O)Nc1ccc(F)c(F)c1)O[C@@H]1OC(C)(C)O[C@@H]12 returned FLuc modulator inactive and SMN2 splice up inactive.
Screening COc1ccc(C(=O)COC(=O)c2cccc(-n3cnnn3)c2)c(OC)c1 returned FLuc modulator 11µM, NPC1 promoter act 4µM, ELG1 genotox inconclusive and Rab9 prom act 3.5µM.
Screening O=C(Nc1ccccc1)c1ccc(-c2ccc([N+](=O)[O-])cc2)o1 returned FLuc modulator 13µM, NPC1 promoter act inconclusive, ELG1 genotox inactive and Rab9 prom act inactive.
`O=[N+]([O-])c1cccc(-c2ccc(SCc3cccnc3)nn2)c1` gave FLuc modulator inconclusive, NPC1 promoter act inactive, SMN2 splice up inactive, ELG1 genotox inactive and Rab9 prom act inconclusive.
Cc1ccccc1C(=O)Nc1ccc(OCc2cc(=O)n3cccc(C)c3n2)cc1 was read as FLuc modulator inactive.
`COC(=O)c1sccc1NC(=O)Nc1cccc(F)c1` gave FLuc modulator 12µM, NPC1 promoter act inactive, SMN2 splice up inactive, ELG1 genotox inactive and Rab9 prom act inactive.
Screening COC(=O)c1cccc(CSc2nc3ccccc3[nH]2)c1 returned FLuc modulator 7.6µM, NPC1 promoter act 2.5µM, SMN2 splice up 3.2µM, ELG1 genotox inconclusive and Rab9 prom act inconclusive.
`Cn1c(SCc2ccccc2F)nnc1-c1cnccn1` gave FLuc modulator inconclusive, NPC1 promoter act inconclusive, ELG1 genotox inconclusive and Rab9 prom act 3.16µM.
O=C(Nc1ccc(C(=O)N2CCOCC2)cc1)Nc1cccc(Cl)c1 was read as FLuc modulator 15.1µM, NPC1 promoter act inconclusive, SMN2 splice up inconclusive, ELG1 genotox inactive and Rab9 prom act inactive.
Screening Cc1ccc(-n2cc(CN3CCN(c4ccccn4)CC3)c(-c3ccc(F)cc3)n2)cc1 returned FLuc modulator 15.1µM, NPC1 promoter act inactive, ELG1 genotox inactive and Rab9 prom act inactive.
`CC1(C)CC(=O)C2=C(C1)O[C@@]1(CCCCN3C(=O)c4ccccc4C3=O)Cc3ccccc3C2O1` gave FLuc modulator inactive[11.5 µM], NPC1 promoter act inactive[1.84 µM] and Rab9 prom act inactive[1.84 µM].
`Cc1cc(NC(=O)c2cc(-c3ccc(C)c(C)c3)nc3ccccc23)no1` gave FLuc modulator 4.78µM, NPC1 promoter act inactive, SMN2 splice up inactive, ELG1 genotox inactive and Rab9 prom act inactive.
COc1cc(C)c(NC(=S)Nc2ccc(C)c(Cl)c2)cc1OC was read as FLuc modulator inactive, NPC1 promoter act inactive, SMN2 splice up inactive, ELG1 genotox inactive and Rab9 prom act inactive.
`O=C(Nc1nc(COc2ccccc2)cs1)c1ccccc1F` gave FLuc modulator 26.9µM, NPC1 promoter act inactive, SMN2 splice up inactive, ELG1 genotox inactive and Rab9 prom act inactive.
`O=C(NC(=S)NCCN1CCOCC1)c1ccc(F)cc1` gave FLuc modulator inactive, NPC1 promoter act inactive, SMN2 splice up inconclusive, ELG1 genotox inactive and Rab9 prom act inactive.
For COc1cc(CCC(=O)Nc2nccs2)cc(OC)c1OC the results were FLuc modulator inactive, NPC1 promoter act inactive, ELG1 genotox inactive and Rab9 prom act inactive.
Cc1cccc(NC(=O)/C(C#N)=C/c2ccccc2Cl)n1 was read as FLuc modulator 6µM, NPC1 promoter act inactive, ELG1 genotox inactive and Rab9 prom act inactive.
Screening O=C1Cc2c([nH]c3ccc(Br)cc23)-c2ccccc2N1 returned NPC1 promoter act 0.52µM, SMN2 splice up 11µM and Rab9 prom act 0.37µM.
Screening O=C(CCc1nc2ccccc2s1)OCC(=O)c1ccccc1 returned FLuc modulator 19µM, NPC1 promoter act inactive, SMN2 splice up inactive, ELG1 genotox inactive and Rab9 prom act inactive.
Screening CN1C(=O)[C@@H]2[C@H](C1=O)[C@@H]1C(=O)Nc3ccccc3C(=O)N1[C@@H]2c1ccc(Br)cc1 returned FLuc modulator inactive, NPC1 promoter act inactive, ELG1 genotox inactive and Rab9 prom act inactive.
Cc1nnc(SCc2ccc(F)cc2Cl)s1 was read as FLuc modulator 24µM, NPC1 promoter act 3.5µM, SMN2 splice up inconclusive, ELG1 genotox inconclusive and Rab9 prom act inconclusive.
`O=C(Nc1ccc(NC(=O)c2ccco2)cc1)c1ccco1` gave FLuc modulator inactive, NPC1 promoter act inactive, ELG1 genotox inactive and Rab9 prom act inactive.
For COc1ccc(CCNC(=O)Cn2nnc(-c3ccc(N4CCOCC4)cc3)n2)cc1OC the results were FLuc modulator 3µM, NPC1 promoter act inactive, SMN2 splice up inconclusive, ELG1 genotox inactive and Rab9 prom act inconclusive.
